This is a sample that favours compounds with a hit; in the whole collection about 1.7% have one here.
Rin1-Abl PPI inh – inhibitors of human Rin1-Abl protein interaction | P00519+Q13671 | TR-FRET Rin1/Abl binding, biochemical | inhibition, % at 7.35 µM | 360,000 compounds, 0.4% hits; in the data active = inhibition above about 5%, passing the limit was not always enough
p97 inhibitor – blocks human p97 ATPase activity; P55072; recombinant p97 ATPase, Kinase-Glo ATP luminescence, 3 h; inhibition, % at 8 µM; 220,000 compounds, 0.42% hits; AID 1481; in the data active = inhibition above about 15%;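 note: 0% = DMSO vehicle and 100% = wells lacking enzyme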
Hck Nef HTS – blocks Nef-activated human Hck kinase; AID 463187; Recombinant Hck-YEEI plus Nef, Z-Lyte FRET kinase assay; 220,000 compounds, 0.68% hits; inhibition, % at 20 µM;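 active = Hck-Nef kinase inhibition above about 50%, limit read from the data; inactive = inhibition below that limit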;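 note: 0% = DMSO with Hck plus Nef and 100% = Hck alone without Nef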
Target sequence (P08631 whole entry, looked up): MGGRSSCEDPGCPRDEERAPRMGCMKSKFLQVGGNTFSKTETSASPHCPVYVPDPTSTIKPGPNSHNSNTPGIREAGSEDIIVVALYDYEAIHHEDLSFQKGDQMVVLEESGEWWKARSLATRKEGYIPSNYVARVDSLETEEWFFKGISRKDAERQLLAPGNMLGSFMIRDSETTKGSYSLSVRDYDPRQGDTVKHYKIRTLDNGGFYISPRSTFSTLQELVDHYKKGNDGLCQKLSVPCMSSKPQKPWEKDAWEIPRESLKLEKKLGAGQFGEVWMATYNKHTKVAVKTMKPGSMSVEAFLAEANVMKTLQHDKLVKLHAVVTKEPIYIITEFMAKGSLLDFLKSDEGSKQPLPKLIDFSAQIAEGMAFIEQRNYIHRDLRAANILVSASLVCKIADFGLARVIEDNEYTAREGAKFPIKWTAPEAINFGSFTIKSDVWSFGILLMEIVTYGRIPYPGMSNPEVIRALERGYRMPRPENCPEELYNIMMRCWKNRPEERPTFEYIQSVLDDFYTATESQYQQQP
LYPLA1 inh – counter-screen for PME1 inhibitors: inhibitors of human LYPLA1; AID 2174; O75608; 320,000 compounds, 0.16% hits; inhibition, % at 5.9 µM; recombinant LYPLA1, FP-Rh probe fluorescence polarization;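 active = inhibition above the mean of all tested compounds plus 3 SD, set per campaign, cut at about 14% in these data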;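 note: inhibitors block serine hydrolase probe labeling of LYPLA1 so polarization falls; 0% = enzyme with DMSO and 100% = wells lacking LYPLA1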
LYPLA2 inh – blocks human lysophospholipase 2, a PME1 counter-screen. O95372. inhibition, % at 5.9 µM. 320,000 compounds, 0.38% hits. recombinant LYPLA2, FP-Rh probe fluorescence polarization. AID 2177;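 active = inhibition above the screen-wide mean plus 3 SD, limit set per campaign, cut at about 26% in these data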;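 note: 0% = LYPLA2 with DMSO and 100% = wells lacking LYPLA2 enzyme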
PREPL inh – inhibitors of human prolyl oligopeptidase-like enzyme PREPL. recombinant PREPL, fluorescence polarization activity-based probe. 320,000 compounds, 0.68% hits. inhibition, % at 5.96 µM. Q4J6C6; in the data active = inhibition above about 43%;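 note: 0% = enzyme with DMSO and 100% = wells lacking enzyme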
LYPLA2 confirm – LYPLA2 (human) inhibition, confirmation counter-screen; shares compounds with LYPLA2 inh; recombinant LYPLA2, FP-Rh probe fluorescence polarization; inhibition, % at 5.9 µM; 1,100 compounds, 72% hits;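 active = mean inhibition across replicates above the hit cutoff set in the primary screen, cut at about 26% in these data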;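 note: blocked labeling of the enzyme by serine hydrolase FP-Rh probe lowers polarization; 0% = enzyme with DMSO and 100% = wells lacking LYPLA2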
LYPLA2 ABPP – inhibitors of human LYPLA2. shares compounds with LYPLA2 inh. rhLYPLA2 in mouse brain proteome, gel ABPP FP-Rh. inhibition, % at 20 µM. 150 compounds, 30% hits. AID 652029;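 active = inhibition of LYPLA2 enzyme probe labeling above about 50%, limit read from the data; inactive = inhibition below that limit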;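 note: loss of FP-Rh probe labeling of the LYPLA2 gel band measured as band density; 0% = DMSO only control band and 100% = blank gel background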
The depositor's hits bear a star.

For O=C(c1cc(F)c(F)cc1Cl)N1CCN(CCc2ccccc2)CC1 the results were Rin1-Abl PPI inh 0, LYPLA1 inh 1, LYPLA2 inh 5 and PREPL inh 9.
Screening O=C(NC1CCc2ccccc21)c1cc(COc2cncc(Cl)c2)on1 (stereo not given) returned Rin1-Abl PPI inh -1, LYPLA1 inh 4, LYPLA2 inh 43*, PREPL inh 19 and LYPLA2 confirm 33*.
Cc1ccccc1NC(=O)CN1C(=O)S/C(=C\c2cccn2-c2cccc(C(=O)O)c2)C1=O was read as Rin1-Abl PPI inh 0, p97 inhibitor -3, Hck Nef HTS 9, LYPLA1 inh -9, LYPLA2 inh 50*, PREPL inh 3, LYPLA2 confirm 74* and LYPLA2 ABPP 64*.
Screening COc1ccc(C)cc1NC(=O)CSCc1cc(=O)n2c(C)csc2n1 returned Rin1-Abl PPI inh 5.
Screening Cc1cc(C)c(OCCCNC2CCCC2)c(Br)c1 returned Rin1-Abl PPI inh 0, LYPLA1 inh -3, LYPLA2 inh 3 and PREPL inh -31.
`CCOC(=O)C1(C)/C(=N/Nc2ccc(S(N)(=O)=O)cc2)C(=O)C(=O)N1c1ccccc1` (stereo not given) gave Rin1-Abl PPI inh -1, p97 inhibitor 0, Hck Nef HTS 23, LYPLA1 inh -4, LYPLA2 inh -2 and PREPL inh 4.
`C[C@H]1CN([C@@H](C)CO)C(=O)CCCn2cc(nn2)CO[C@@H]1CN(C)C(=O)Nc1ccc(C(F)(F)F)cc1` gave Rin1-Abl PPI inh -2.
For CN(CC(=O)O/N=C(\N)c1cccc([N+](=O)[O-])c1)S(=O)(=O)c1ccccc1 the results were Rin1-Abl PPI inh 5, p97 inhibitor 4, Hck Nef HTS 3, LYPLA1 inh -5, LYPLA2 inh -2 and PREPL inh -8.
Screening O=C(c1cc(-c2ccc(F)cc2)no1)N1CCN(Cc2ccc3c(c2)OCO3)CC1 returned Rin1-Abl PPI inh -2, LYPLA1 inh 1, LYPLA2 inh 33*, PREPL inh -4 and LYPLA2 confirm 35*.
Screening Cc1ccc(-c2noc(C3CCN(S(=O)(=O)c4ccc5c(c4)OCCO5)CC3)n2)o1 returned Rin1-Abl PPI inh -1, p97 inhibitor 1, Hck Nef HTS 2, LYPLA1 inh 6, LYPLA2 inh 56*, PREPL inh -2, LYPLA2 confirm 54* and LYPLA2 ABPP 9.
`O=C(c1ccc(N2CCN(C3CC(=O)N(c4ccc(F)cc4)C3=O)CC2)cc1)c1cccnc1` (stereo not given) gave p97 inhibitor -3, Hck Nef HTS -1, LYPLA1 inh 6, LYPLA2 inh 35*, PREPL inh 8 and LYPLA2 confirm 32*.
O=C(C1=C[C@H](c2ccc3c(c2)OCO3)C[C@H](OCc2ccc(CO)cc2)O1)N1CCCCCCC1 was read as Rin1-Abl PPI inh 0, p97 inhibitor -2, Hck Nef HTS 3, LYPLA1 inh -2, LYPLA2 inh -3 and PREPL inh 25.
Screening CC1CCCCN1C(=O)C1CCN(c2nc(-c3ccccc3)nc3c2CCC3)CC1 (stereo not given) returned Rin1-Abl PPI inh 3, LYPLA1 inh -4, LYPLA2 inh 0 and PREPL inh -3.
Screening CCN(CC)S(=O)(=O)c1ccc(N2CCOCC2)c(NC(=O)c2cc(=O)[nH]c3ccccc23)c1 returned Rin1-Abl PPI inh 1, p97 inhibitor 0, Hck Nef HTS 3, LYPLA1 inh -1, LYPLA2 inh 36*, PREPL inh 3 and LYPLA2 confirm 43*.
For COc1ccc(/C=C2\SC(=O)N(CC(=O)Nc3cccc(C)c3)C2=O)cc1O the results were Rin1-Abl PPI inh -2, LYPLA1 inh -13, LYPLA2 inh 41*, PREPL inh 15 and LYPLA2 confirm 38*.
`COC(=O)[C@H]1C[C@@]2(O)CN(S(=O)(=O)c3ccc(C)cc3)C[C@@]2(OC(=O)NCC2CCCCC2)C[C@H]1C(=O)OC` gave Rin1-Abl PPI inh -2.
`O=C(c1ccc(Cn2c(=O)[nH]c3ccsc3c2=O)cc1)N1CCN(c2ccccc2)CC1` gave Rin1-Abl PPI inh -1, p97 inhibitor 5, Hck Nef HTS -2, LYPLA1 inh 5, LYPLA2 inh 24 and PREPL inh -56.
`Cc1cccc(NC(=O)CCS(=O)(=O)c2cc3c(cc2Cl)NC(=O)CO3)c1` gave Rin1-Abl PPI inh -1, LYPLA1 inh 1, LYPLA2 inh -2 and PREPL inh 0.
`COc1cc(C(=O)OCC(=O)c2ccc(S(=O)(=O)N3CCCCC3)cc2)cc(OC)c1OC` gave Rin1-Abl PPI inh 4, LYPLA1 inh -7, LYPLA2 inh 4 and PREPL inh 1.
For Cc1cc(C)n(S(=O)(=O)c2ccccc2[N+](=O)[O-])n1 the results were Rin1-Abl PPI inh 3, LYPLA1 inh -1, LYPLA2 inh 9 and PREPL inh -4.
Cc1ccc(Nc2c(O)nc[nH]c2=O)cc1 was read as Rin1-Abl PPI inh 2.
`Cc1cc(C)c(S(=O)(=O)Nc2cc(SCC(=O)O)c(O)c3ccccc23)cc1C` gave p97 inhibitor 7, Hck Nef HTS 30, LYPLA1 inh 1, LYPLA2 inh 30*, PREPL inh 13 and LYPLA2 confirm 2.
`CN(Cc1nc(-c2ccccn2)no1)S(=O)(=O)c1ccc(Cl)cc1` gave Rin1-Abl PPI inh 1, p97 inhibitor 0, Hck Nef HTS 1, LYPLA1 inh 2, LYPLA2 inh 28*, PREPL inh -1 and LYPLA2 confirm 26*.
For Cc1cccc(C)c1NC(=O)CN1C(=O)S/C(=C\c2cccn2-c2cccc(C(=O)O)c2)C1=O the results were Rin1-Abl PPI inh 0, p97 inhibitor -1, Hck Nef HTS 15, LYPLA1 inh 2, LYPLA2 inh 4 and PREPL inh 14.
COc1cc(C2Oc3cc(C4Oc5cc(O)cc(O)c5C(=O)C4O)ccc3OC2CO)ccc1O (stereo not given) was read as Rin1-Abl PPI inh 0, p97 inhibitor -2, Hck Nef HTS -6, LYPLA1 inh 10, LYPLA2 inh 60*, PREPL inh 1, LYPLA2 confirm 69* and LYPLA2 ABPP 75*.
Screening CNc1nc(NCc2ccccc2)c2ccccc2n1 returned Rin1-Abl PPI inh 2, LYPLA1 inh 4, LYPLA2 inh 2 and PREPL inh -31.
`CCOC(=O)c1ccc(NC(=O)CC2S/C(=N/N=C3/NC(=O)CS3)NC2=O)cc1` (stereo not given) gave Rin1-Abl PPI inh -7, p97 inhibitor 3, Hck Nef HTS 11, LYPLA1 inh 1, LYPLA2 inh 32*, PREPL inh 2 and LYPLA2 confirm 2.
Screening O=C(COC(=O)c1ccc2c(c1Cl)C(=O)c1ccccc1C2=O)NC1CCCCC1 returned Rin1-Abl PPI inh -2, p97 inhibitor 9, Hck Nef HTS 4, LYPLA1 inh -2, LYPLA2 inh 0 and PREPL inh 16.
